According to ChEMBL document CHEMBL3433997, “St. Jude Leishmania screening dataset” (2016):

What was measured:
Assay type in all cases: functional
[1] = biological target: Solute carrier family 2, facilitated glucose transporter member 1 (Homo sapiens) (UniProt P11166); experiment: ST_JUDE_LEISH: Cytotoxicity at 2uM final concentration against transgenic Leishmania Mexicana promastigotes LmGLUT1 that are glucose transport deficient and complemented with the human glucose transporter GLUT1. Activity is measured by DNA content using SYBR green in vitro
Sequence of Solute carrier family 2, facilitated glucose transporter member 1 (Homo sapiens) (P11166 whole entry): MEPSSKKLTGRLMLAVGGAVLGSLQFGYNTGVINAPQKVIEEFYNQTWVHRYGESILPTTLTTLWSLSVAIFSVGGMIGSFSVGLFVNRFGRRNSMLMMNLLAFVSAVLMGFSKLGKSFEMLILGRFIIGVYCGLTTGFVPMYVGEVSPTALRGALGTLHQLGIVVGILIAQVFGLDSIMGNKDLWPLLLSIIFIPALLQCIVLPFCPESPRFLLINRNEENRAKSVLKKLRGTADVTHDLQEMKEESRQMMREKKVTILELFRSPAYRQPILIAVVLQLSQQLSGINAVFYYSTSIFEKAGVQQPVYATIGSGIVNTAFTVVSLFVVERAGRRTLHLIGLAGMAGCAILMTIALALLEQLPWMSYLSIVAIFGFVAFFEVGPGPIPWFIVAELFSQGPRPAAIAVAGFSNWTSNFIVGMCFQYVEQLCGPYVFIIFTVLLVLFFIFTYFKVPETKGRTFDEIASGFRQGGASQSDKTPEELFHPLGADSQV

[2] = biological target: Hexose transporter 1 (Plasmodium falciparum) (UniProt O97467); experiment: ST_JUDE_LEISH: Cytotoxicity at 2uM final concentration against transgenic Leishmania Mexicana promastigotes LmPfHT that are glucose transport deficient and complemented with the Plasmodium falciparum hexose transporter. Activity is measured by DNA content using SYBR green in vitro
[3] = biological target: Glucose transporter (Leishmania mexicana) (UniProt O61059); experiment: ST_JUDE_LEISH: Cytotoxicity at 2uM final concentration against transgenic Leishmania Mexicana promastigotes LmGT2 that are glucose transport deficient and complemented with the L. Mexicana glucose transporter 2. Activity is measured by DNA content using SYBR green in vitro

| SMILES | inhibition [1] [%] | inhibition [2] [%] | inhibition [3] [%] |
| --- | --- | --- | --- |
| Cc1cc(OC(C)C(=O)N2CCc3ccccc32)ccc1Cl (centres undefined) | 4.58 | 3.8 | 6.71 |
| N=C(N)NN=Cc1c2ccccc2c(Cl)c2cc(Cl)ccc12 | 62.5 | 26.4 | 29.3 |
| O=C(Nc1ccc(C(=O)OCC2CCCN3CCCCC23)cc1)c1ccc(Cl)c(Cl)c1 (centres undefined) | 0.06 | -0.05 | 0.18 |
| Cc1cccc(C(=O)Nc2ccnc(N3CCC(N(C)Cc4cccc(C#N)c4)CC3)c2)c1 | 4.5 | 5.56 | 4.5 |
| CN1CCCC1CCNC(=O)[C@H](CC1CCCCC1)NC(=O)c1ccc(O)c(-c2ccc(Cl)c(Cl)c2)c1 (some centres undefined) | 8.26 | 10.3 | 6.63 |
| COc1cc2c(cc1OC)C(C(=O)Nc1ccc(C(F)(F)F)cc1)C(c1cccs1)N(C)C2=O (centres undefined) | 2.92 | 3.56 | 1.2 |
| Clc1cccc(Cl)c1CCNCC1CCN(CC2CCCCC2)CC1 | 5.48 | 5.47 | 6.54 |
| c1cncc(-c2cccc(CNc3nccc(Nc4ccc(OCCN5CCOCC5)cc4)n3)c2)c1 | 0.48 | 1 | 0.07 |
| NC1=NC(c2ccccc2)(c2ccccc2)C(=O)N1Cc1ccc(-c2ccncc2)cc1 | 8.4 | 6.36 | 6.42 |
| CCOC(=O)c1c(CN2CCCC2)n(-c2ccccc2)c2cc(Br)c(O)cc12 | 17 | 14 | 16.7 |
| COc1ccc(C=CC(=O)NC(=O)c2ccccc2OC(=O)c2ccccc2)cc1OC | 2.48 | 2.16 | 1.89 |
| Cc1cc(Nc2ccccc2)nc(NCCOc2ccccc2)n1 | 5.53 | 8.42 | 2.95 |
| O=C(CCc1ccccc1)N[C@H](Cc1c[nH]c2ccccc12)C(=O)N1CCC(NCc2ccc3c(c2)Cc2ccccc2-3)CC1 | 7.69 | 7.43 | 7.1 |
